Test results as given in PubChem BioAssay (Tox21).
Records with an inconclusive call do not appear. Calls of active or inactive are those of the source. Calls follow the shape of the dose curve; as a rule, active = well fitted activation curve with a large enough effect in the signal ratio in the repeat runs (not every such curve was filed as active); inconclusive = weak or mixed curves; inactive = flat fitted curve, though single readings scatter; the % refers to the signal ratio.

Experiment: qHTS assay to identify small molecule agonists of the TGF-beta/Smad signaling pathway (AID 1346859)
Details: SBE-bla HEK293T, TGF-beta/Smad beta-lactamase reporter, 5 h; series mostly up to 76.8 µM
Source text: U.S. Tox21 Program National Center for Advancing Translational Sciences [NCATS] NIH Chemical Genomics Center [NCGC] U.S. Environmental Protection Agency [EPA] National Institutes of Environmental Health Sciences [NIEHS] National Toxicology Program [NTP] U.S. Food and Drug Administration [FDA] Tox21 Assay Overview: Transforming growth factor beta (TGF-beta) superfamily consists of a large number of structurally related dimeric proteins that act as hormones or local mediators in regulating a wide range of biological functions. This superfamily includes TGF-betas themselves, the bone morphogenetic proteins (BMPs) and the activins. These ligands induce oligomerization of serine/threonine receptor kinases and phosphorylate the cytoplasmic signaling molecules of Smad protein family. CellSensor SBE-bla HEK 293T cell line (Life Technologies, Carlsbad, CA), responsive to TGF-beta was used to screen Tox21 10K compound library for identification of agonists/antagonists of the Smad signaling pathway. This cell line contains a beta-lactamase reporter gene under control of the Smad binding element (SBE) stably integrated into HEK 293T cells.
Tox21 Assay Protocol Summary: SBE-bla HEK 293T cells were dispensed at 4,000/well in 6 uL of assay medium into black wall/clear-bottom 1536-well plates using a Multidrop Combi (ThermoFisher Scientific, Waltham, MA) dispenser. After the assay plates were incubated at 37 C and 5% CO2 for an overnight, 23 nL of compounds dissolved in DMSO, positive controls or DMSO only was transferred to the assay plate by a Pintool station (Kalypsys, San Diego, CA). The assay plates were incubated at 37 C and 5% CO2 for 5 hr. One uL of LiveBLAzer B/G FRET substrate (Life Technologies) was added using a Flying Reagent Dispenser (Aurora Discovery, San Diego, CA) and the plates were incubated at room temperature for 2 hr. Fluorescence intensity (405 nm excitation, 460 nm and 530 nm emissions) was measured using an Envision plate reader (PerkinElmer, Shelton, CT).

Structure (SMILES)	outcome
CCCCCCCCCCBr	inactive
Cc1cc(C)c(C2=C(OC(=O)CC(C)(C)C)C3(CCCC3)OC2=O)c(C)c1	inactive
O=C/C(Cl)=C(/Cl)C(=O)O	inactive
O=C(CCl)C(Cl)Cl	inactive
CCCCN(CCCC)C(=S)[S-].CCCCN(CCCC)C(=S)[S-].[Zn+2]	inactive
N#C/C=C/C#N	inactive
CCOP(=S)(OCC)SCS(=O)(=O)CC	inactive
CSCCCN=C=S	inactive
N#Cc1ccc(O)cc1	inactive
FC(Cl)(Cl)Cl	inactive
CC(C)OC(=O)C(O)(c1ccc(Cl)cc1)c1ccc(Cl)cc1	inactive
CC(C)CC(C)N (stereo not given)	inactive
NC(=O)c1ccc(N)nc1	inactive
CN(C)CCc1c[nH]c2ccc(O)cc12	inactive
ClC1=C(Cl)[C@]2(Cl)[C@@H]3[C@@H](Cl)[C@H](Cl)C[C@@H]3[C@@]1(Cl)C2(Cl)Cl	inactive
Oc1ccc(C(=C(Cl)Cl)c2ccc(O)cc2)cc1	inactive
Cc1ccc(OP(=O)(Oc2ccccc2)Oc2ccccc2)cc1	inactive
OC(c1ccc(Cl)cc1)(c1ccc(Cl)cc1)C(Cl)(Cl)Cl	inactive
Clc1ccc(-c2ccccc2)cc1	inactive
OC(Cc1ccccc1Cl)(Cn1cncn1)C1(Cl)CC1 (stereo not given)	inactive

Structure (SMILES)	outcome
CC(C)[C@H](C(=O)O[C@H](C#N)c1cccc(Oc2ccccc2)c1)c1ccc(Cl)cc1	inactive
CCOCCOC(C)=O	inactive
CC1(C)[C@H](C(=O)O[C@H](C#N)c2cccc(Oc3ccccc3)c2)[C@@H]1/C=C(\Cl)C(F)(F)F	inactive
Fc1ccc(Oc2ccnc3cc(Cl)cc(Cl)c23)cc1	inactive
CC(C)CCCCCCCOP(=O)(Oc1ccccc1)Oc1ccccc1	inactive
Oc1ccc(I)cc1	inactive
CCCCCCCCCBr	inactive
Clc1ccc(CO/N=C(\Cn2ccnc2)c2ccc(Cl)cc2Cl)c(Cl)c1	inactive
COS(=O)(=O)c1ccc(C)cc1	inactive
COP(N)(=S)OC	inactive
Clc1ccc(C(c2ccc(Cl)cc2)C(Cl)(Cl)Cl)cc1	inactive
CC[C@H]1C[C@@H]2C[C@H]3c4[nH]c5ccc(OC)cc5c4CCN(C2)[C@@H]13	inactive
Fc1cccc(Cl)c1CCl	inactive
Oc1ccc(C2(c3ccc(O)cc3)c3ccccc3-c3ccccc32)cc1	inactive
CCOP(=S)(OCC)OC(Cl)C(Cl)(Cl)Cl (stereo not given)	inactive
ClC(Cl)=C(c1ccc(Cl)cc1)c1ccc(Cl)cc1	inactive
CCCCCCCCCCCCCCCC[N+](C)(C)C	inactive
COc1cc(N)c(Cl)cc1C(=O)NC1CN2CCC1CC2 (stereo not given)	inactive
COc1cc(C=O)cc2c1[C@H](COC(N)=O)[C@]1(OC(C)=O)ON2C[C@H]2[C@@H]1N2C(C)=O	inactive
C[C@]12CC[C@@H]3c4ccc(OC(=O)N(CCCl)CCCl)cc4CC[C@H]3[C@@H]1CC[C@@H]2O	inactive
